Hits are enriched below; roughly 19% of the tested compounds scored in any of these assays.
Pf growth 96h – Primary qHTS for delayed death inhibitors of the malarial parasite plastid, 96 hour incubation; P. falciparum luciferase reporter growth, 96 h; Potency, µM (highest dose often 28.7 µM), for inactives: top-dose activity change, negative = inhibition, usual class: inhibitors; 320,000 compounds, 6.9% hits; further: potency means the concentration at half of the fitted maximal effect; on the % scale 0 is the no-effect control and ±100 the full control effect
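Plates of compound plus infected erythrocytes (2% hematocrit, 0.05% parasitemia final) incubate 96 hours, 37 C, 5% CO2. Detection reagent added; reduced luminescence from the parasites' luciferase reporter flags inhibition.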
CHX counter – Cycloheximide Counterscreen for Small Molecule Inhibitors of Shiga Toxin | cell reporter, cycloheximide protein synthesis inhibition counterscreen | max response, % | 300,000 compounds, 12% hits | AID 2314, 2010; in the data active means max response mostly above about 13%, no sharp cut-off; inactive means mostly below about 14%; further: read at 38.3 µM for the half of the compounds with a filed dose; 0% is about no effect
LASV entry inh – qHTS for Inhibitors of binding or entry into cells for Lassa Virus; Potency, µM (titrated, usually from 37.9 µM), for the others: at the top dose activity change, negative = inhibition, hits mostly inhibitors; 300,000 compounds, 1.2% hits; Lassa virus pseudotype entry inhibition, cell reporter; calls by dose curve; tested in HEK293 cells; further: potency means the concentration at half of the fitted maximal effect; on the % scale 0 is the no-effect control and ±100 the full control effect; nearly all actives have a fitted effect of over 50% in size
Marburg entry inh – qHTS for inhibitors of binding or entry into cells for Marburg Virus; AID 540276, 2011; Potency, µM (highest dose often 37.8 µM), inactives show at the highest dose activity change, negative = inhibition, usual class: inhibitors; Marburg virus pseudotyped entry inhibition, cell reporter; 300,000 compounds, 1.8% hits; calls by dose curve; tested in HEK293 cells; further: potency means the concentration at half of the fitted maximal effect; on the % scale 0 is the no-effect control and ±100 the full control effect
Pf growth 48h – Primary qHTS for delayed death inhibitors of the malarial parasite plastid, 48 hour incubation; Potency, µM (titrated, usually from 28.7 µM), for the others: at the top dose activity change, negative = inhibition, actives largely listed as inhibitors; P. falciparum luciferase growth in erythrocytes, 48 h; 310,000 compounds, 5.9% hits; AID 504832, 2011; further: potency means the concentration at half of the fitted maximal effect; on the % scale 0 is the no-effect control and ±100 the full control effect
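Here the parasites carry a stable luciferase gene and grow inside erythrocytes in Albumax-based RPMI medium with compound for one erythrocytic cycle. Activity is scored as loss of luminescent signal.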
Shiga toxin inh – A qHTS for Small Molecule Inhibitors of Shiga Toxin; inhibition, % at 38.7 µM; Vero cells, Shiga toxin protein synthesis inhibition reporter; 290,000 compounds, 9.2% hits; AID 2315, 2010; in the data active means inhibition mostly above about 28%, no sharp cut-off; inactive means mostly below about 43%; further: 0% is about no effect
* hit, by the source's call; ? = inconclusive; / = not tested or not shown; + = active, no number; [ ] = remark or other dose. Unless noted, the call rests on the fitted dose curve; in most records, active means well fitted inhibition curve with a large enough effect; inconclusive means small, poorly fitted or top-dose-only effect, or another doubt; inactive means no such curve, though single readings can be large or run the other way.

SMILES	Pf growth 96h	CHX counter	LASV entry inh	Marburg entry inh	Pf growth 48h	Shiga toxin inh
CCc1ccc(NC(=O)COc2coc(CN3CCc4ccccc4C3)cc2=O)cc1	?	/	-28.5%	-15.6%	9.28µM*	/
O=C(NCCCN1CCCCC1)c1ccc2c(c1)NC(=O)c1ccccc1S2	?	-2.4	/	/	?	-8.1
O=c1[nH]c(N/N=C\c2ccc(F)cc2)nc2ccccc12	?	34.1*	-20.5%	?	-48.7%	80.2*
COc1cc2c(cc1OC)C(C)N(C(=O)c1cc3c(C)cc(C)cc3[nH]1)CC2 (stereo unspecified)	13.1µM*	-1.4	?	3.16µM*	10.4µM*	-4.9
COc1cc(/C=N/NC(N)=O)ccc1OC(=O)c1ccc(C)cc1	33.4%	10.2	/	/	0.8%	-0.5
COc1ccc(C(=O)Nc2ccc3[nH]ccc3c2)cc1	/	/	1.41µM*	?	/	/
CCOc1ccc(-c2cc(C(=O)NCCc3ccc(OC)c(OC)c3)c3c(-c4ccc(F)cc4)[nH]nc3n2)cc1	/	/	-14.2%[46.1 µM]	/	/	/
COc1ccc2c(C(=O)c3ccc(Cl)cc3)n(CCCC(N)=O)[n+]([O-])c2c1	?	/	/	/	9.28µM*	/
COc1cccc(S(=O)(=O)Nc2ccc(C(=O)N3CCN(C(=O)c4ccco4)CC3)cc2)c1	/	-2.6	-0.4%	8.1%	?	-7.1
COC(=O)c1sccc1NC(=O)COc1ccccc1Cl	?	33.1*	-0.3%	-4.6%	46.0%	+
COCCN(C(=O)COC(=O)/C=C/c1ccc(C(F)(F)F)cc1)c1c(N)n(Cc2ccccc2)c(=O)[nH]c1=O	?	/	?	-29.1%	?	/
CCN(CC)c1nc(Nc2ccc(Cl)cc2)nc(OCC#N)n1	/	7.7	-3.8%	?	-18.4%	2.7
CC1(C)CC(=O)N(CC(=O)N2CCN(c3ncccn3)CC2)c2ccccc2S1(=O)=O	-25.5%	0.4	/	-0.4%	25.8%	9.5
COc1cccc(O)c1CN1CCC(n2nccc2NC(=O)c2ccc3c(c2)OCO3)CC1	13.7%	-2.7	0.1%	?	11.7µM*	0.7
COc1ccc(NC(=O)Nc2nnc(Cc3ccccc3)s2)cc1	?	-0.9	/	/	?	-2.6
COC(=O)CCCCCCCCC(O)C[N+]1(C)CCOCC1 (stereo unspecified)	12.7%	1.3	11.2%	-2.3%	-8.8%	-2.4
NC(=O)c1c(NC(=O)CS(=O)(=O)c2ccc(Cl)cc2)sc2c1CCCCC2	/	/	0.4%[46.1 µM]	/	/	/
O=C(Nc1cccc(Cl)c1)OCc1cnc(Cl)s1	/	14.1*	16.8%	5.8%	17.8%	31.2
CC1=CS/C(=C(/C#N)C(=O)N2CCCCC2)N1c1ccccc1	49.9%	10.7	0.6%	-8.1%	-8.7%	-12.2
O=c1cc(-c2ccccc2)[nH][nH]1	-13.3%	1.1	22.8%	22.1%	-4.1%	14.0
COc1nc(Nc2ccccc2F)nc(OC)n1	11.5%	12.2*	29.2%[46.1 µM]	?	18.6%	21.1
COc1ccc(OC)c(N2C(=O)/C(=C/c3ccco3)C(=O)NC2=S)c1	?	-4.7	-8.1%	10µM*	17.5%[0.00184 µM]	-1.6
COc1ccc(N2C(=O)c3cccc4cc(Br)cc(c34)C2=O)cc1	4.8%	-2.6	/	/	0.3%	-3.8
COC(=O)c1sccc1NC(=O)Nc1cc(C)cc(C)c1	4.65µM*	47.5*	12.6%[46.1 µM]	18.8%[46.1 µM]	55.1%	80.0*
CSc1sc(C(=O)NNC(C)=O)c2c1C1(CCC2)SCCS1	-10.5%	-1.6	/	/	-4.7%	-6.4
SMILES	Pf growth 96h	CHX counter	LASV entry inh	Marburg entry inh	Pf growth 48h	Shiga toxin inh
COc1ccc(C2(c3ccc(OC)cc3)NC(=O)N(CC(=O)Nc3ccc(OC)c(OC)c3)C2=O)cc1	?	-4.6	?	?	6.57µM*	-7.2
N#CCSc1nc2[nH]ncc2c(=O)n1-c1ccccc1Br	266.4%	-6.4	11.7%	-14.5%	-37.7%	-24.1
CC(OC(=O)Nc1cccc(Cl)c1)C(=O)OC1CCCCC1 (stereo unspecified)	/	/	-16.6%	?	/	/
CC(C)(C)c1ccc(C(=O)Nc2ccc(C(=O)NCc3cccnc3)cc2)cc1	-1.0%	10.5	?	?	6.57µM*	20.7
CCSc1nnc(NC(=O)c2cc(C)on2)s1	-21.1%	9.1	5.2%	20.5%	?	23.2
COc1ccc(C(=O)NC(=S)NCCO)cc1Br	110.1%	16.4*	?	7.4%	32.2%	23.4
COc1ccc([C@H]2C[C@H](c3ccccc3)Nc3nc(N)nn32)cc1	/	/	/	0.5%	/	/
COc1ccc(OC)c(NC(=S)NCc2ccc(S(N)(=O)=O)cc2)c1	?	-3.9	11.2%[46.1 µM]	8.7%[46.1 µM]	10.7%	-9.3
CCOC(=O)c1[nH]c2ccccc2c1NC(=S)Nc1cccc(C)c1C	50.5%	28.7*	19.7%	25.2%	79.6%	33.4
O=S(=O)(Nc1ccc2c(c1)OCCO2)c1cccc2nsnc12	?	48.6*	19.4%	13.7%	/	77.3*
O=C(O)CN1C(=O)/C(=C\c2cc([N+](=O)[O-])ccc2OCc2ccccc2Cl)SC1=S	?	-3.0	-3.8%[46.1 µM]	8.6%[46.1 µM]	-15.9%	7.6
O=C(Nc1ccc(S(=O)(=O)Nc2nccs2)cc1)c1c(F)c(F)c(F)c(F)c1F	3.7µM*	1.0	2.0%	-1.6%	-7.7%	-12.9
CCN(CC)C(=O)c1ccc(COc2ccccc2Cl)o1	?	20.7*	-4.8%[46.1 µM]	?	13.0%	29.1
COc1ccc(C)cc1NC(=O)Nc1ccncc1	?	2.5	6.9%[46.1 µM]	-7.7%[46.1 µM]	?	-11.7
Cc1cccn2c(=O)c3cc(C(=O)NCc4ccco4)c(=N)n(CCOCCO)c3nc12	?	1.0	-4.7%	?	1.47µM*	3.7

Bioassay records as filed in PubChem BioAssay.
